Experimental findings from ChEMBL document CHEMBL3988442, “University of Dundee, Small-Polar-MMV Screening Library” (2021) are described below.

Molecules are shown by their SMILES.

One assay deals with T1, Aspartate--tRNA(Asp/Asn) ligase (Mycobacterium tuberculosis (strain ATCC 25618 / H37Rv)) (UniProt P9WFW3).
T1 sequence (whole entry): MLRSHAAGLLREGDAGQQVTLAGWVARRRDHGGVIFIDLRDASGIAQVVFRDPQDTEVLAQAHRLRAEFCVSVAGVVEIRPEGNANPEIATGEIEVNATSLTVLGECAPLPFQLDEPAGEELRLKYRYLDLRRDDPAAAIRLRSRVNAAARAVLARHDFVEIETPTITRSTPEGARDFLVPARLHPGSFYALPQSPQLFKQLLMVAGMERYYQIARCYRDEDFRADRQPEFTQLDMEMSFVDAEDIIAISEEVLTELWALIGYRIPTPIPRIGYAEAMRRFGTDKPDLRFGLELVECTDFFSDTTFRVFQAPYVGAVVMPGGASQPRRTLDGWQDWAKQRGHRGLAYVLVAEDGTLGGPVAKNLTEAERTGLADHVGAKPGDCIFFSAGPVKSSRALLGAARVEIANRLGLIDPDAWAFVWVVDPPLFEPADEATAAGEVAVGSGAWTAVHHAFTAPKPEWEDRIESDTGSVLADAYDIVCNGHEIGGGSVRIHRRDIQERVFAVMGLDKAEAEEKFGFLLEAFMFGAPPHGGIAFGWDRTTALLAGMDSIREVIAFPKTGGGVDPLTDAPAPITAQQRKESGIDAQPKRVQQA
The assay is described as follows: Assay for Asp RNA synthetase-1 from Mycobacterium tuberculosis. The assay is classed as functional. Set-up: scale not given: direction of the effect not stated beside the values. The note with it: 30 µM.
As for `CC(C)c1nc(CN2CCN(CC3CCCO3)CC2)cs1` (stereo not given), the Percent Effect is -0.404%.

Turning to `CN(Cc1ccccc1)CC1(O)CCCN(CC(C)(C)C)C1=O` (stereo not given), the Percent Effect was -7.46%.

As for `Cn1ncc2c(=O)[nH]c(CN(Cc3cccc(F)c3)C3CC3)nc21`, the Percent Effect was -6.19%.

On to `Cc1cnn(CCC(=O)N2CCCC(c3nc(C)no3)C2)c1` (stereo not given), for which the Percent Effect is 4.08%.

For the molecule `Cc1nccnc1CN1CCC2(CCCN(C3CCOCC3)C2=O)C1` (stereo not given), the Percent Effect turned out to be 2.6%.

With `CCC1=N[C@@]2(CC[C@@H]3CN(Cc4ccc(Cl)cc4)C[C@@H]32)C(=O)N1`, the Percent Effect is 0.626%.

On to `c1ccc(-c2nc(CN3CCOC(Cn4cccn4)C3)no2)cc1` (stereo not given), for which the Percent Effect is -1.51%.

As to `CC(C)n1ccnc1CN1CCCN(C(=O)COC2CCCC2)CC1`, the Percent Effect is -1.67%.

On to `COc1c(C2CCCN2Cc2csc(C(C)C)n2)c(C)nn1C` (stereo not given), for which the Percent Effect is -1.4%.

Take `CNC(=O)c1ccc(CN2CCC(N(C)Cc3noc(C)n3)C2)cc1` (stereo not given): the Percent Effect was -0.577%.

In the case of `Cc1ccc(CN2CCCC23CCN(S(=O)(=O)c2ccccc2)C3)o1` (stereo not given), the Percent Effect came out at 4.14%.

Take `Cc1oc(-c2ccsc2)nc1CC(=O)NCCS(C)(=O)=O`: the Percent Effect stood at 12.7%.

Consider `CN(CCCc1cnn(C)c1)C(=O)C1CCOC1` (stereo not given), for which the Percent Effect came out at 5.2%.

With `COc1ccc(-c2nccnc2C2CCN(C(C)=O)CC2)cc1`, the Percent Effect was found to be 0.0149%.

Take `CC(OCC(F)(F)F)C(=O)Nc1ccc(-n2cncn2)nc1` (stereo not given): the Percent Effect is -0.432%.

On to `CC(C)NC(=O)[C@@H]1C[C@H](N)CN1C(=O)c1cc2c([nH]c1=O)CCCC2`, for which the Percent Effect came to 2.4%.

With `Cc1nn(CC(C)C)c(N(C)C)c1CNCc1cc2ccccc2[nH]1`, the Percent Effect was -2.12%.

Regarding `Cc1nn(C)c(N2CCOCC2)c1CNCc1ccnc(N(C)C)c1`, the Percent Effect is -1.27%.

With `Cc1cnn(C2CCCN(C(=O)c3sccc3-n3cnnn3)C2)c1` (stereo not given), the Percent Effect was -2.01%.

Consider `Cc1ncsc1C(=O)N1CCCC(c2noc(C(C)C)n2)C1` (stereo not given), for which the Percent Effect is -6.6%.

As to `Cc1ncc(CNC(=O)c2nn(C)c3c2CS(=O)(=O)CC3)s1`, the Percent Effect is -7.14%.

With `NC(=O)CSCCC(=O)N1CCCC1c1ccsc1` (stereo not given), the Percent Effect was -7.94%.

For `CCn1cc(N2Cc3nc(N4CCN(C)CC4)ncc3C2=O)cn1`, the Percent Effect was -1.54%.

On to `O=C(c1ccncc1F)N1CCc2ncnc(-c3ccncc3)c2CC1`, for which the Percent Effect is 3.59%.

In the case of `CN(Cc1nnc(C2CC2)o1)C1CCN(CCCc2cnn(C)c2)C1` (stereo not given), the Percent Effect worked out at 5.28%.

On to `Cc1cc(-c2cnn(CCNC(=O)C3CCCO3)c2C2CC2)on1` (stereo not given), for which the Percent Effect was -4.09%.

Turning to `CNc1nc(CNC(=O)Nc2ccccc2SC)cs1`, the Percent Effect was -0.278%.

For the molecule `Cc1cc(C2CCCN(CCCS(=O)(=O)c3ccccc3)C2)n[nH]1` (stereo not given), the Percent Effect is 3.14%.

In the case of `CCCN(Cc1ccccc1)Cn1nc(C)c2c(C)onc2c1=O`, the Percent Effect worked out at 9.28%.

As for `CCN1C(=O)CCCC12CCCN(C(=O)c1conc1C)C2` (stereo not given), the Percent Effect was -4.46%.

Consider `O=C(NCCOc1ncc(Cl)cc1Cl)c1ccncc1`, for which the Percent Effect stood at 5.64%.

For `O=C(C1CC1)N1CCN(Cc2coc(-c3ccc(Cl)cc3)n2)CC1`, the Percent Effect is -1.18%.

`CCN1CCC(CNC(=O)NCc2cc(-c3ccc(C)cc3)no2)C1` (stereo not given): the Percent Effect stood at 2.27%.

With `Cc1ccc(CN2CCC(F)(F)C3(CCN(c4cnccn4)C3)C2)o1` (stereo not given), the Percent Effect was found to be 5.56%.

For the molecule `CN(CCn1cccn1)S(=O)(=O)N1CCCC1c1ccco1` (stereo not given), the Percent Effect was 4.31%.

`CC(=O)NCCC(=O)NCc1cccnc1-n1cnc2ccccc21`: the Percent Effect was -1.62%.

As to `O=C1CCC2(CCCN(c3ncc(F)cn3)CC2)N1CC1CC1` (stereo not given), the Percent Effect is -1.91%.

Regarding `CN(C)S(=O)(=O)N1CC[C@]2(C[C@H](Oc3ncccc3F)CO2)C1`, the Percent Effect was 2.03%.

`CC(C)N1CCC(Cc2cncc(-c3ccccc3C(=O)O)n2)CC1`: the Percent Effect was found to be 1.34%.

With `O=S(=O)(Nc1cnn(C2CCOCC2)c1)c1c(F)cccc1F`, the Percent Effect was determined as 2.52%.

A further assay has as its target Shiga toxin 2 (Escherichia coli O157:H7) (UniProt P09385+P09386). The assay can be described thus: E. coli 0.157:H7 Shiga Toxin SOP - stx2 screening assay. In kind it is functional. Set-up: scale not given: direction of the effect not stated beside the values. The note with it: 30 µM.
For `CC(C)c1nc(CN2CCN(CC3CCCO3)CC2)cs1` (stereo not given), the Percent Effect was determined as 12%.

For the molecule `CN(Cc1ccccc1)CC1(O)CCCN(CC(C)(C)C)C1=O` (stereo not given), the Percent Effect amounted to 17.9%.

On to `Cn1ncc2c(=O)[nH]c(CN(Cc3cccc(F)c3)C3CC3)nc21`, for which the Percent Effect was 3.9%.

Consider `Cc1cnn(CCC(=O)N2CCCC(c3nc(C)no3)C2)c1` (stereo not given), for which the Percent Effect is 3.29%.

Turning to `Cc1nccnc1CN1CCC2(CCCN(C3CCOCC3)C2=O)C1` (stereo not given), the Percent Effect was -28.8%.

Consider `CCC1=N[C@@]2(CC[C@@H]3CN(Cc4ccc(Cl)cc4)C[C@@H]32)C(=O)N1`, for which the Percent Effect is 3.7%.

Consider `c1ccc(-c2nc(CN3CCOC(Cn4cccn4)C3)no2)cc1` (stereo not given), for which the Percent Effect was 4.08%.

For `CC(C)n1ccnc1CN1CCCN(C(=O)COC2CCCC2)CC1`, the Percent Effect was -3.07%.

As to `COc1c(C2CCCN2Cc2csc(C(C)C)n2)c(C)nn1C` (stereo not given), the Percent Effect is -10.7%.

As to `CNC(=O)c1ccc(CN2CCC(N(C)Cc3noc(C)n3)C2)cc1` (stereo not given), the Percent Effect amounted to 7.96%.

Consider `Cc1ccc(CN2CCCC23CCN(S(=O)(=O)c2ccccc2)C3)o1` (stereo not given), for which the Percent Effect came to 3.29%.

Consider `Cc1oc(-c2ccsc2)nc1CC(=O)NCCS(C)(=O)=O`, for which the Percent Effect was -25.4%.

For `CN(CCCc1cnn(C)c1)C(=O)C1CCOC1` (stereo not given), the Percent Effect is -36.5%.

In the case of `COc1ccc(-c2nccnc2C2CCN(C(C)=O)CC2)cc1`, the Percent Effect came out at 12%.

Consider `CC(OCC(F)(F)F)C(=O)Nc1ccc(-n2cncn2)nc1` (stereo not given), for which the Percent Effect amounted to 13.4%.

On to `CC(C)NC(=O)[C@@H]1C[C@H](N)CN1C(=O)c1cc2c([nH]c1=O)CCCC2`, for which the Percent Effect was -1.55%.

Consider `Cc1nn(CC(C)C)c(N(C)C)c1CNCc1cc2ccccc2[nH]1`, for which the Percent Effect amounted to 31.1%.

In the case of `Cc1nn(C)c(N2CCOCC2)c1CNCc1ccnc(N(C)C)c1`, the Percent Effect was found to be 25.6%.

Consider `Cc1cnn(C2CCCN(C(=O)c3sccc3-n3cnnn3)C2)c1` (stereo not given), for which the Percent Effect is -40.9%.

Regarding `Cc1ncsc1C(=O)N1CCCC(c2noc(C(C)C)n2)C1` (stereo not given), the Percent Effect is -6.13%.

Take `Cc1ncc(CNC(=O)c2nn(C)c3c2CS(=O)(=O)CC3)s1`: the Percent Effect is -24.6%.

Consider `NC(=O)CSCCC(=O)N1CCCC1c1ccsc1` (stereo not given), for which the Percent Effect amounted to 6.46%.

As to `CCn1cc(N2Cc3nc(N4CCN(C)CC4)ncc3C2=O)cn1`, the Percent Effect is -50.9%.

`O=C(c1ccncc1F)N1CCc2ncnc(-c3ccncc3)c2CC1`: the Percent Effect is -0.901%.

`CN(Cc1nnc(C2CC2)o1)C1CCN(CCCc2cnn(C)c2)C1` (stereo not given): the Percent Effect is -45.6%.

On to `Cc1cc(-c2cnn(CCNC(=O)C3CCCO3)c2C2CC2)on1` (stereo not given), for which the Percent Effect is 7.9%.

With `CNc1nc(CNC(=O)Nc2ccccc2SC)cs1`, the Percent Effect was determined as 22.5%.

As for `Cc1cc(C2CCCN(CCCS(=O)(=O)c3ccccc3)C2)n[nH]1` (stereo not given), the Percent Effect was found to be 4.75%.

Regarding `CCCN(Cc1ccccc1)Cn1nc(C)c2c(C)onc2c1=O`, the Percent Effect was found to be 6.54%.

Regarding `CCN1C(=O)CCCC12CCCN(C(=O)c1conc1C)C2` (stereo not given), the Percent Effect came out at 1.9%.

With `O=C(NCCOc1ncc(Cl)cc1Cl)c1ccncc1`, the Percent Effect was -19.5%.

For the molecule `O=C(C1CC1)N1CCN(Cc2coc(-c3ccc(Cl)cc3)n2)CC1`, the Percent Effect is 7.92%.

Take `CCN1CCC(CNC(=O)NCc2cc(-c3ccc(C)cc3)no2)C1` (stereo not given): the Percent Effect was -44.9%.

Consider `Cc1ccc(CN2CCC(F)(F)C3(CCN(c4cnccn4)C3)C2)o1` (stereo not given), for which the Percent Effect is -6.62%.

For the molecule `CN(CCn1cccn1)S(=O)(=O)N1CCCC1c1ccco1` (stereo not given), the Percent Effect is 20.4%.

Regarding `CC(=O)NCCC(=O)NCc1cccnc1-n1cnc2ccccc21`, the Percent Effect was -2.41%.

Turning to `O=C1CCC2(CCCN(c3ncc(F)cn3)CC2)N1CC1CC1` (stereo not given), the Percent Effect is -3.81%.

For the molecule `CN(C)S(=O)(=O)N1CC[C@]2(C[C@H](Oc3ncccc3F)CO2)C1`, the Percent Effect stood at 2.42%.

`CC(C)N1CCC(Cc2cncc(-c3ccccc3C(=O)O)n2)CC1`: the Percent Effect was 6.75%.

As to `O=S(=O)(Nc1cnn(C2CCOCC2)c1)c1c(F)cccc1F`, the Percent Effect is 1.54%.
